Inconclusive results are not listed. Calls of active or inactive are those of the source. The call rests on the fitted dose curve; in most records, active means well fitted inhibition curve with a large enough effect; inconclusive means small, poorly fitted or top-dose-only effect; inactive means no such curve, though single readings can be large or run the other way.
assay: Primary qHTS for small molecule stabilizers of the endoplasmic reticulum resident proteome: Secreted ER Calcium Modulated Protein (SERCaMP) assay (AID 1508630); conditions: SH-SY5Y GLuc-SERCaMP (Gaussia luciferase released on ER calcium loss) secretion, thapsigargin, luminescence; series mostly up to 38.4 µM
Summary of the method: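 GLuc-SERCaMP-expressing SH-SY5Y cells, pretreated 16 h with compound, are challenged with thapsigargin to empty ER calcium stores; after 4 h, coelenterazine is added directly to the medium and luminescence is imaged.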

Potency, inactive:
CC1=CC2C(=O)c3cccc(O)c3C(=O)C2C(O)=C1 (stereo not given), C[C@@H]1Oc2ccccc2C=C1/C=C/C(=O)O, Cc1csc(-c2coc3cc(O[C@@H]4O[C@H](CO)[C@@H](O)[C@@H](O)[C@H]4O)ccc3c2=O)n1, COc1cc(C)c(CC/C(C)=C/C=C/C(C)=O)c(C)c1C, O=c1[nH]c(-c2ccccc2O)nc2ccccc12

From PubChem BioAssay (NCATS)
